Only some compounds are listed: those with a hit (about 3% of all), similar ones and a draw of the others.
SENP8 block-1: inhibitors of human SENP8 protease | Q96LD8 | purified SENP8, Z-RLRGG-aminoluciferin cleavage, luminescence | inhibition, % at 10 µM | actives 1.2% (n = 330,000) | AID 2540; in the data active means inhibition above about 50%
SENP7 block: blocks the human protease SENP7; Q9BQF6; inhibition, % at 5 µM; recombinant SENP7, Z-RLRGG-aminoluciferin luminescence, 40 min; AID 434973; actives 1.5% (n = 330,000);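 active means inhibition above about 50% at the single test dose, limit read from the data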;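 further: plate controls were DMSO with enzyme for no effect and no enzyme buffer wells for full effect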
SENP8 block-2: inhibitors of human SENP8 protease | inhibition, % at 20 µM | Q96LD8 | recombinant SENP8, Nedd8 substrate fluorescence | actives 0.64% (n = 360,000); in the data active means inhibition mostly above about 40%, no sharp cut-off; inactive means mostly below about 27%
SENP6 inh: blocks the human protease SENP6; Q9GZR1; Recombinant SENP6 catalytic domain, aminoluciferin luminescence; inhibition, % at 10 µM; actives 1.8% (n = 330,000); AID 2599;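 active means inhibition above about 50% at the single tested dose, limit read from the data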;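 further: plate controls were DMSO wells with enzyme for no effect and DMSO wells lacking enzyme for full effect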
Target sequence (Q9GZR1 628-1112 limits assumed): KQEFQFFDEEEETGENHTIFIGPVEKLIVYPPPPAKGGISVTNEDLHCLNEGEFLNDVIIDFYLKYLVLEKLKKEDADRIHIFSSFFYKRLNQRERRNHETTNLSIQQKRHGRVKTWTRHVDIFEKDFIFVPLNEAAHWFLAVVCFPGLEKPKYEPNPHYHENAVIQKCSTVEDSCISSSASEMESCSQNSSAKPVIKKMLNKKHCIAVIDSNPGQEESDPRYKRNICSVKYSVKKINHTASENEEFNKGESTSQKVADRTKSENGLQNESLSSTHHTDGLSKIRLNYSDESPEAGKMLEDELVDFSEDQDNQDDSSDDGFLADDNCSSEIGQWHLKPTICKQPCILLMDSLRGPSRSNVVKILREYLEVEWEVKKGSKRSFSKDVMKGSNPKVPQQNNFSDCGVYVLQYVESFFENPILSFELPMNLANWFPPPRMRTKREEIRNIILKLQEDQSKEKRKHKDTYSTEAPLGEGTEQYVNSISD
TRAIL sens C8: caspase-8 TRAIL sensitization. NB7+C8 cells + TRAIL, ATPlite viability luminescence. actives 1% (n = 360,000). inhibition (viability loss, TRAIL sensitization), % at 10 µM;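 active means compounds causing at least 50% loss of cell viability in the single-dose screen, relative to plate controls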
PPC-1+TRAIL kill: PPC-1 cancer cell killing with TRAIL present. actives 0.41% (n = 220,000). cell killing (% activity), % at 4 µM or 5 µM. AID 1443. PPC-1 cells + TRAIL, ATPLite viability luminescence;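 active means cell killing above 50% in the first pass at 4 µM, then a duplicate retest at 5 µM averaging 50% or more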;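 further: plate controls were cells with TRAIL plus DMSO for no effect and medium-only wells lacking cells for full effect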
SENP8 confirm: human SENP8 inhibition, confirmed; shares compounds with SENP7 block; actives 40% (n = 6,200); Recombinant SENP8, Z-RLRGG-aminoluciferin luminescence, 60 min; inhibition, % at 12.5 µM; AID 488912;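 active means mean inhibition across replicates above about 50%, limit read from the data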
SENP6 conf: human SENP6 inhibition, confirmed; shares compounds with SENP7 block; recombinant SENP6, Z-RLRGG-aminoluciferin luminescence; inhibition, % at 12.5 µM; actives 58% (n = 6,200); AID 488915
SENP7 conf: confirmation of human SENP7 protease inhibitors; shares compounds with SENP7 block; inhibition, % at 12.5 µM; AID 488917; recombinant SENP7, Z-RLRGG-aminoluciferin luminescence, 40 min; actives 69% (n = 6,200)
Casp3 SENP sel: selectivity test for SENP inhibitors: human caspase-3 inhibition | shares compounds with SENP7 block | purified caspase-3, Z-DEVD-aminoluciferin luminescence, 60 min | inhibition, % at 12.5 µM | actives 60% (n = 6,200) | AID 488918;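 active means mean inhibition above about 50%, limit read from the data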;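 further: plate controls were enzyme with DMSO for no effect and wells without caspase-3 for full effect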
Luc interf: counter-screen for SENP inhibitors: luminescence interference | AID 488919 | Pre-incubated SENP8/Z-RLRGG-aminoluciferin, luciferase luminescence interference | actives 39% (n = 6,200) | inhibition, % at 12.5 µM | shares compounds with SENP7 block;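 active means mean inhibition above about 50% when retested at one dose, limit read from the data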;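 further: plate controls were DMSO wells with completed reaction for no effect and substrate without enzyme for full effect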
Numbers without * were called inactive; . = not tested or not shown.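 How the source made its calls, unless noted: active means mean inhibition above about 50% in the one-dose retest (limit read from the data); inactive means the rest.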

SMILES	SENP8 block-1	SENP7 block	SENP8 block-2	SENP6 inh	TRAIL sens C8	PPC-1+TRAIL kill	SENP8 confirm	SENP6 conf	SENP7 conf	Casp3 SENP sel	Luc interf
Cn1cc(-c2nnc(-c3ccccc3)o2)c2ccccc21	47	68*	-339	-36	40	47	15	12	15	18	6
CC(=O)NCCc1ccc(C(=O)COC(=O)c2cccs2)cc1	.	.	14	.	19	.	.	.	.	.	.
CCOc1ccc(-c2nc(CCl)cs2)cc1	28	8	-24	52*	14	24	54*	70*	91*	67*	46
COc1cc2c(C(=O)Nc3ccccc3F)cn(C)c(=O)c2cc1OC	4	4	18	20	-7	.	.	.	.	.	.
Cc1cc(C)nc(SCc2ccc(Br)cc2)n1	-13	60*	0	-23	-16	.	-22	-12	3	0	2
O=C(NCc1ccccc1)C(=O)c1cn(CC(=O)N2CCOCC2)c2ccccc12	-13	55*	-45	-9	4	.	-6	-2	4	5	-4
Cc1ccc(/C=C2/SC(=O)N(CC(=O)N3CCOCC3)C2=O)s1	2	17	8	7	-2	34	.	.	.	.	.
COc1nsnc1NS(=O)(=O)c1ccc(NC(=S)NC(=O)c2cccnc2)cc1	24	30	16	54*	13	-10	55*	51*	82*	84*	55*
O=C(Nc1cccc(O)c1)c1cc(-c2ccco2)on1	84*	-1	6	92*	1	26	90*	91*	98*	90*	90*
O=C1Nc2ccccc2C1=Nc1cccc([N+](=O)[O-])c1	-4	2	13	-7	-8	.	.	.	.	.	.
CCOc1ccc(-c2nnc(-c3ccc(OC)cc3)o2)cc1	-18	-12	-432	-4	-3	15	.	.	.	.	.
C/C(=N\NC(=O)c1cccc(Cl)c1)C1C(=O)c2ccccc2C1=O	92*	74*	26	97*	11	1	5	97*	101*	88*	81*
O=C(Nc1ccc2[nH]ncc2c1)c1ccccc1	8	2	1	20	37	.	.	.	.	.	.
Cc1ncoc1C(=O)Nc1ccc(Oc2ccccc2)cc1	32	56*	12	62*	-8	16	51*	46	78*	44	62*
Cc1ccc(CONC(=O)c2ccccc2)cc1	-6	15	-1	31	10	12	.	.	.	.	.
CCOc1ccc(OCc2ccc(C(=O)N/N=C(\C)c3ccccn3)cc2)cc1	.	.	4	.	35	21	.	.	.	.	.
COc1cc(/C=N/NC(=O)c2cc(-c3cccn3C)n[nH]2)cc(OC)c1OC	1	-1	-103	-8	21	-13	.	.	.	.	.
CCN1CCN(c2ccc(NC(=O)c3cccc(OCc4ccccc4)c3)cc2)CC1	16	24	7	56*	7	23	0	-3	8	9	4
CCNc1ccc(C(=O)OCC(=O)c2cc(C)n(Cc3ccc4c(c3)OCO4)c2C)cc1[N+](=O)[O-]	0	13	25	16	-1	11	.	.	.	.	.
O=C(NCCc1c[nH]c2ccccc12)c1cnccn1	5	7	2	-8	3	-7	.	.	.	.	.
NNc1nc(C(F)(F)F)nc2ccccc12	-5	-5	-5	-14	3	8	.	.	.	.	.
COc1ccc(NC(=O)/C(=C\c2ccc(F)cc2)NC(=O)c2ccco2)cc1	7	3	5	-4	3	.	.	.	.	.	.
CC(C)Oc1cccc(NC(=O)c2cnccc2C(F)(F)F)c1	-2	-4	1	-9	3	7	.	.	.	.	.

Screening results as filed in PubChem BioAssay.
